Source: PubChem BioAssay AID540259 (Broad Institute, 2011)
Entries with a potency or affinity are not part of this list. Calls of active or inactive are those of the source.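 The calls were made as follows: active = cell killing, meaning signal decrease, with fitted half-maximal dose at or below ten times the top valid tested dose; inconclusive = poor fit, or flat curve with 30 to 70% signal loss; inactive = the rest.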

Assay: HeLa cell cytotoxicity, dose response, cytotoxicity control for MITF activator project, CellTiter-Glo luminescence, cherry-pick samples (AID 540259)
Settings: HeLa viability, CellTiter-Glo ATP luminescence, 24 h; series mostly up to 35 µM

SMILES | outcome
COc1c(C)cccc1C(=O)Nc1ccc(N2CCN(S(C)(=O)=O)CC2)cc1 | inactive
CCC(C)NC(=O)c1cn(-c2cccc(C)n2)cn1 (configuration not stated) | inactive
CCC(C)NC(=O)c1cc(-c2ccc(OC)cc2)on1 (configuration not stated) | inactive
COc1ccc(C(=O)c2ccc(CC#N)s2)cc1 | inactive
CCN=c1scc(-c2ccc(F)cc2)n1/N=C/c1ccccn1 | inactive
CN(c1ccccc1)c1nc2ccsc2c(=O)s1 | inactive
NNC(=O)c1ccc2nc(-c3ccc(Br)cc3)cn2c1 | inactive
CC(=O)c1ccc(Nc2ccc(-c3ccccc3C)nn2)cc1 | inactive
O=C(NCC1CC1)Nc1ccc(Cl)cc1 | inactive
Cc1ccsc1C(=O)OCc1nnc(-c2ccccc2)o1 | inactive
Clc1ccccc1OCc1nnc(-c2ccccc2Br)o1 | inactive
CCN1CCN(c2ccc(NC(=O)c3cccc(F)c3)cc2Cl)CC1 | inactive
Clc1ccc(-n2nnc(-c3cccnc3Cl)n2)cn1 | inactive
CSc1nc2ccc(NC(=O)c3cccs3)cc2s1 | inactive
CCN(CC)c1ccc(C(=O)NNC(=O)c2cccn2C)cc1 | inactive
O=C(Cc1ccccc1)Nc1nc(-c2cccs2)cs1 | inactive
COc1ccc(-c2nn(-c3ccccc3)cc2C#N)cc1 | inactive
O=C(O)c1ccc(-c2nc(-c3ccc(Cl)cc3)cs2)cc1 | inactive
Brc1ccc(OCc2cn3ccccc3n2)cc1 | inactive
Cc1ccc(C(=O)Cn2nnc3ccccc32)cc1C | inactive
c1ccc2c(c1)NC1(CCCC1)n1c-2nc2ccccc21 | inactive
COc1ccc(NC(=O)c2ccc3c(c2)OCO3)cc1Cl | inactive
